# Laboratory results: PubChem BioAssay (NCI)
# This is part of a sample that, as a whole, favours compounds with a hit. Of some 83,000 tested, about 20% had one in any assay.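 Single-dose data. Exposure time 48 hours. Values below 10 considered active.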 Unmarked numbers belong to inactive results. Active and inactive are the calls of the source.
# What was measured:
# Test in all cases: NCI-60 one-dose screen, 48 h (100 = growth as untreated, 0 = no growth, -100 = all killed)
# Settings in all cases: 10 µM unless noted
# EKVX NSCLC = tested on: EKVX NSCLC
# SN12C renal = tested on: SN12C renal
# UO-31 renal = tested on: UO-31 renal
# ACHN renal = tested on: ACHN renal
# CAKI-1 renal = tested on: CAKI-1 renal
# CCRF-CEM leukemia = tested on: CCRF-CEM leukemia
# MOLT-4 leukemia = tested on: MOLT-4 leukemia
# SR leukemia = tested on: SR leukemia
# RPMI-8226 leukemia = tested on: RPMI-8226 leukemia
# OVCAR-8 ovarian = tested on: OVCAR-8 ovarian
# OVCAR-5 ovarian = tested on: OVCAR-5 ovarian
# OVCAR-4 ovarian = tested on: OVCAR-4 ovarian
# SK-OV-3 ovarian = tested on: SK-OV-3 ovarian
# IGROV1 ovarian = tested on: IGROV1 ovarian
# OVCAR-3 ovarian = tested on: OVCAR-3 ovarian
# HS 578T breast = tested on: HS 578T breast
# NCI/ADR-RES ovarian = tested on: NCI/ADR-RES ovarian
# T-47D breast = tested on: T-47D breast
# TK-10 renal = tested on: TK-10 renal
# A498 renal = tested on: A498 renal
Compound,growth (EKVX NSCLC) [%],growth (SN12C renal) [%],growth (UO-31 renal),growth (ACHN renal),growth (CAKI-1 renal) [%],growth (CCRF-CEM leukemia),growth (MOLT-4 leukemia),growth (SR leukemia) [%],growth (RPMI-8226 leukemia) [%],growth (OVCAR-8 ovarian) [%],growth (OVCAR-5 ovarian) [%],growth (OVCAR-4 ovarian) [%],growth (SK-OV-3 ovarian),growth (IGROV1 ovarian),growth (OVCAR-3 ovarian) [%],growth (HS 578T breast) [%],growth (NCI/ADR-RES ovarian) [%],growth (T-47D breast),growth (TK-10 renal) [%],growth (A498 renal) [%]
CCCC(=O)NC(c1ccc2c(c1)OC(F)(F)O2)c1cc(C)c2cccnc2c1O (configuration not stated),23.1,19.4,6.46% (active),6.71% (active),12.8,9.16% (active),15.3%,13,29.1,14.3,42,33.7,9.65% (active),12.7%,24.8,38.5,18.8,23.9%,,
O=C1Nc2ccc(Cl)cc2/C1=C/c1ccc(OCC(=O)c2ccc(Br)cc2)cc1,81.6,93.5,73.4%,88.4%,76.1,102%,95.6%,103,101,96,,91.7,79.9%,63%,,89.3,93.3,84.2%,,
NS(=O)(=O)c1ccc(Nc2nc(SCC(=O)c3ccc(Cl)cc3)nc3ccccc23)cc1,90.6,,82.3%,89%,74.5,92.4%,91.3%,79.6,83.6,95.6,100,91.3,110%,82.8%,102,92.2,105,77.6%,153,74.8
CCOC(=O)c1c(Nc2ccccc2)nn2c(N)c(C#N)c(-c3ccc(OC)cc3)nc12,69.2,86.6,76.7%,38.5%,52.8,89.3%,94.7%,,88.7,66.1,101,35.9,55.9%,,101,19.4,73.3,61.3%,,75.5
CCOC(=O)c1c(Nc2ccccc2)nn2c(N)c(C#N)c(-c3ccccc3)nc12,82.3,93.9,81.1%,83.4%,72,68.3%,46.8%,58.9,68.8,94,109,82.5,108%,90.2%,94.5,75.2,88.7,55.5%,,
CCOC(=O)c1c(Nc2ccccc2)nn2c(-c3ccco3)c(C#N)cnc12,75.7,92.9,71%,56.5%,90.1,82.4%,92.2%,,79.3,82.1,109,86.6,109%,100%,131,72,80,87.8%,,45.1
CCN1CCN(S(=O)(=O)c2oc(-c3ccc(Cl)cc3)nc2C#N)CC1,95.6,78.7,33.2%,-86.6% (active),65,2.3% (active),0.374% (active),,29,85,94.8,105,129%,7.89% (active),41.8,105,96,7.45% (active),,93.2
Clc1ccc2c(OCCCN3CCOCC3)c3oc4ccccc4c3nc2c1,34.6,30.4,22.2%,15.3%,19.7,,11.7%,11.9,29,31.2,35.1,59,71.8%,19.7%,69.5,38.4,36.3,40.8%,,13.6
